Assay outcomes (PubChem)
Pf growth 96h = Primary qHTS for delayed death inhibitors of the malarial parasite plastid, 96 hour incubation. P. falciparum luciferase reporter growth, 96 h. Potency, µM (series often up to 28.7 µM), for the others: top-dose activity change, negative = inhibition, most hits filed as inhibitors. 320,000 compounds, 6.9% hits
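Cell-based qHTS: luciferase-tagged P. falciparum in erythrocytes (2% hematocrit, 0.05% parasitemia final) incubated with compounds for 96 hours, 37 C, 5% CO2; luciferase detection reagent then added and luminescence measured.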
AmpC inh no detg = qHTS Inhibitors of AmpC Beta-Lactamase (assay without detergent). P00811. AmpC nitrocefin hydrolysis, absorbance 480 nm, 0.0001% Triton. Potency, µM (doses to about 57.1 µM), inactives show at the top dose activity change, negative = inhibition, most hits filed as inhibitors. 330,000 compounds, 0.52% hits. AID 485341, 2010;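 further: plate controls were no compound for no effect and no enzyme for full effect; nearly all actives have a fitted effect of over 20% in size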
Target sequence (P00811 whole entry, looked up): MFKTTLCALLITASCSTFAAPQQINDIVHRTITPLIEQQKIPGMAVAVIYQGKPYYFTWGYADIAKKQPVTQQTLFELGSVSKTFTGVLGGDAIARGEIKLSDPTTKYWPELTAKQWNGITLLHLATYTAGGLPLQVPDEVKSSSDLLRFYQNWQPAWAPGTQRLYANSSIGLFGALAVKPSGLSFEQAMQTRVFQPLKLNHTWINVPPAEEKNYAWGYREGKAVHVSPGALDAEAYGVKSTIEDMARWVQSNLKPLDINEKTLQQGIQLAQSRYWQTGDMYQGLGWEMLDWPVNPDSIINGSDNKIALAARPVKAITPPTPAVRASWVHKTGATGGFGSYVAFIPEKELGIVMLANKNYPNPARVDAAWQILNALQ
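AmpC (5.3 nM in the dispensed reagent) in 20 mM phosphate pH 7.0 with 0.01% (detergent screen) or 0.0001% Triton X-100 was preincubated with compounds for 15 min at room temperature. Nitrocefin was then added from an 800 uM solution, and hydrolysis was followed at 480 nm.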
Pf growth 48h = Primary qHTS for delayed death inhibitors of the malarial parasite plastid, 48 hour incubation. P. falciparum luciferase growth in erythrocytes, 48 h. Potency, µM (titrated, usually from 28.7 µM), for inactives: at the highest dose activity change, negative = inhibition, actives largely listed as inhibitors. 310,000 compounds, 5.9% hits
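A one-generation exposure of luciferase-tagged malaria parasites in RPMI 1640/Albumax erythrocyte culture, 37 C and 5% CO2. Inhibition is inferred from decreased luminescence after adding detection reagent.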
AmpC detergent = qHTS Inhibitors of AmpC Beta-Lactamase (assay with detergent); AmpC hydrolysis of nitrocefin, absorbance 480 nm, 0.01% Triton; P00811; 370,000 compounds, 0.041% hits; Potency, µM (series often up to 114 µM), inactives show at the highest dose activity change, negative = inhibition, most hits filed as inhibitors;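 further: 0% = no-compound wells and -100% = no-enzyme wells; nearly all actives have a fitted effect of over 25% in size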
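AmpC (5.3 nM in the dispensed reagent) in 20 mM phosphate pH 7.0 with 0.01% (detergent screen) or 0.0001% Triton X-100 was preincubated with compounds for 15 min at room temperature. Nitrocefin was then added from an 800 uM solution, and hydrolysis was followed at 480 nm.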
AMA1-RON2 inh = qHTS for Inhibitors of AMA1-RON; Towards Development of Antimalarial Drug Lead: Primary Screen | Plasmodium falciparum AMA1 (3D7) - RON2 peptide interaction | AlphaScreen AMA1-biotinylated RON2 peptide binding | Potency, µM (series often up to 58.2 µM), for inactives: at the top dose activity change, negative = inhibition, actives largely listed as inhibitors | 360,000 compounds, 0.2% hits;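 further: 0% = vehicle wells and -100% = peptide control; nearly all actives have a fitted effect of over 45% in size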
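AMA1 (3D7) with his tag at 25 nM final met compounds first, then biotinylated RON2 peptide at 25 nM; detection used donor plus acceptor beads, 10 µg/mL apiece, read by AlphaScreen after 30 min at room temperature.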
HCV inhibitor = qHTS Assay for Inhibitors of Hepatitis C Virus (HCV); Huh7.5.1 HCVcc-Cre infection, luciferase reporter, 44 h; 340,000 compounds, 3.4% hits; Potency, µM (highest dose often 41.8 µM), inactives show at the top dose activity change, negative = inhibition, usual class: inhibitors; AID 651820, 2012
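1,000 cells/well; 4 h culture; + compound; + HCVcc-Cre (~0.5 moi); 44 h; luciferase substrate, RT 15 min; read 15 sec.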
An asterisk follows results filed as active; ? = inconclusive; . = not tested or not shown; [ ] = remark or other dose. Rows were chosen to be rich in hits. Some 11% of all compounds tested hit in one or more screens of this group. The call rests on the fitted dose curve; in most records, active means well fitted curve in the direction sought with a large enough effect; inconclusive means small, poorly fitted or top-dose-only effect, or another doubt; inactive means no such curve, though single readings can be large; an effect the other way counts as inactive or inconclusive. Unless noted, on the % scale 0 is the no-effect control and ±100 the full control effect; potency means the concentration at half of the fitted maximal effect.

SMILES	Pf growth 96h	AmpC inh no detg	Pf growth 48h	AmpC detergent	AMA1-RON2 inh	HCV inhibitor
Cc1cc(C)c2cc(C(=O)Nc3ccc(C)c(F)c3)[nH]c2c1	?	-52%	12µM*	-4%	4%	?
CC(CN(C)C)CN1c2ccccc2Sc2ccccc21 (configuration not stated)	?	37%	13µM*	-11%	-5%	?
CCc1ccc(NC(=O)C2CCN(S(=O)(=O)c3cnc[nH]3)CC2)cc1	13µM*	-36%	?	-8%	-1%	3%
Cc1ccc(C(=O)c2cn(Cc3ccccc3)c3nc(C)ccc3c2=O)cc1	.	.	.	12%	.	.
CNCc1ccccc1Sc1cc(O)ccc1O	-14%	-33%	-3%	?	11µM*	?
CC1(C)S[C@@H]2[C@H](NC(=O)[C@H](NC(=O)N3CCN(S(C)(=O)=O)C3=O)c3ccccc3)C(=O)N2[C@H]1C(=O)O	-11%	.	-14%	.	.	.
CCc1cc2c(-c3ccccc3)cc(=O)oc2cc1OC(C)C(=O)NCC1CCC(C(=O)O)CC1 (configuration not stated)	9.3µM*	14%	?	0%	9%	-20%
O=C(CSCc1ccccc1Cl)N1CCN(c2ccc(F)cc2)CC1	.	.	.	8%	.	.
CC12CCC(=O)N1C(C(=O)Nc1ccccc1N1CCCCC1)CS2 (configuration not stated)	?	11%	10µM*	2%	3%	6%
CC1CCCN(CCCNC(=O)c2cc(Sc3ccc(F)cc3)nc3ccccc23)C1 (configuration not stated)	.	.	.	-6%	.	.
COc1ccc(N2C(=O)CC(c3ccc(OC(C)C)cc3)C2=O)cc1 (configuration not stated)	7.4µM*	3%	.	?	-1%	5%
O=C(c1ccccc1)c1cc(F)c(N2CCOCC2)cc1Cl	9.3µM*	-1%	9%	-9%	7%	-1%
Nc1ccc2nc(CCCCCCCCc3nc4ccc(N)cc4[nH]3)[nH]c2c1	6%	-27%	7.4µM*	1%	-3%	7%
CCn1nc(C)c2c(-c3ccccc3)cc(=O)n(C(C)C(=O)Nc3ccc(OC)c(OC)c3)c21 (configuration not stated)	.	.	.	12%	.	.
O=C(O)c1ccc(N=Nc2c(O)[nH]c3cc(Cl)ccc23)cc1	4.7µM*	-24%	?	-6%	-7%	30%
CCOc1ccc(CSC2=NCCN2)cc1[N+](=O)[O-]	?	-24%	?	-6%	-13%	-24%
CC(Oc1cccc(Cl)c1)C(=O)Nc1cc(S(=O)(=O)N2CCOCC2)ccc1N1CCCC1 (configuration not stated)	0%	-4%	-23%	?	4%	-5%
O=C(CNC(=O)c1ccccc1F)OCc1cc(=O)n2ccsc2n1	.	.	.	9%	.	.
O=C(CSc1nnc(-c2cc3ccccc3cc2O)n1Cc1ccco1)c1ccc(F)cc1	?	-33%	.	1%	39%	16µM*
CCN(CC)S(=O)(=O)c1ccc2oc(C(=O)N3CCCCCC3)c(C)c2c1	-5%	72%	13µM*	1%	-12%	-12%
CN1CCN(Cc2cccc(Oc3ccc(Cl)cc3)c2)CC1	?	93%	.	-8%	0%	?
CCOc1ccccc1N(CC(=O)Nc1ccccc1F)S(=O)(=O)c1ccccc1	?	-13%	10µM*	6%	14%	?
CCN1C(=O)[C@H]2[C@@H](c3ccc(-c4ccc5c(c4)OCO5)cc3)N3CCC[C@@]3(C(=O)OC)[C@H]2C1=O	-14%	-4%	?	?	1%	-3%
O=C(c1ccc(Cl)c(Cl)c1)N1CCC(=O)N(C(COCc2ccccc2)Cc2ccccc2)CC1 (configuration not stated)	12µM*	173%	?	?	-10%	?
CC1(c2ccccc2)CC(C)(C)N(C(=O)c2ccccc2Cl)c2ccccc21 (configuration not stated)	.	.	.	-6%	.	.
SMILES	Pf growth 96h	AmpC inh no detg	Pf growth 48h	AmpC detergent	AMA1-RON2 inh	HCV inhibitor
CCn1c(=O)cc(OCC(=O)Nc2cc(OC)c(OC)c(OC)c2)c2ccccc21	.	.	.	15%	.	.
Brc1c(CSc2nc3ccccc3o2)nc2ncccn12	?	-4%	-25%	?	3%	17%
Cc1cccc(Cn2c(=O)n3nc(-c4ccccc4)nc3c3ccccc32)c1	.	.	.	10%	.	.
Cc1cccc(NC(=O)c2cccc(OC(=S)N3CCOCC3)c2)c1C	1.9µM*	-10%	3%	2%	8%	8%
CC1CCN(CCCn2c(=S)[nH]c3ccccc3c2=O)CC1	94%	-43%	-3%	-12%	-4%	-6%
CCOC(=O)C1CCN(S(=O)(=O)c2ccc(Br)c(OCC)c2)CC1	4.7µM*	38%	5%	2%	-10%	8%
Cc1ccc2c(c1)cc(C(=O)NCc1ccccc1C)n2C	.	.	.	15%	.	.
Cc1cc2c(cc1C)N(C(=O)CCl)CC(=O)N2	.	.	.	.	4%	.
COc1ccc(-c2nc3cc(C(C)C)ccc3o2)cc1NC(=O)COc1ccc(C)cc1C	.	.	.	24%	.	.
Cc1cccc(OCCNc2cc(N3CCN(C)CC3)ccc2[N+](=O)[O-])c1	5%	-13%	1%	-9%	-3%	?
C[C@H]1CCC/C=C/[C@@H]2C[C@H](O)C[C@H]2[C@@H](O)/C=C/C(=O)O1	.	.	.	.	-9%	?
CCN1CCN(c2cc(C)c3cc(NC(=O)c4cccnc4Cl)ccc3n2)CC1	.	-1%	.	?	-11%	?
O=C(c1nn2c(C(F)(F)F)cc(-c3cccs3)nc2c1Cl)N1CCCc2ccccc21	10µM*	-22%	28%	-8%	75%	9%
CCOC(=O)c1c(NC(=O)CSc2nnc(-c3c[nH]c4ccccc34)n2CCOC)sc2c1CCCCC2	9.3µM*	?	?	-9%	-16%	6.3µM*
O=C(Nc1cccc(C(=O)N2CCCC2)c1)C1CCC1	.	.	.	.	15%	0.56µM*
Cc1ccc(CSc2nnc(CCCCCNC(=O)OC(C)(C)C)o2)cc1	-20%	95%	?	-1%	-12%	?
CCn1c(=O)n(CC)c2cc(N3CCCCC3)c(NC(=O)Nc3cc(Cl)ccc3OC)cc21	.	.	.	-8%	.	.
